DT40 TDP1 no CPT = qHTS for Inhibitors of human tyrosyl-DNA phosphodiesterase 1 (TDP1): qHTS in cells in absence of CPT. DT40 Tdp1-/- hTDP1 cells, no CPT, ATP luminescence, 48 h. Potency, µM (highest dose often 46.2 µM), for the others: top-dose activity change, negative = growth inhibition, usual class: inhibitors. 420,000 tested, 15% active. AID 686978, 2013; note: potency is the fitted concentration of half-maximal effect; % is set by controls: 0 for no effect and ±100 for the full control effect; nearly all actives have a fitted effect of over 55% in size
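Chicken DT40 Tdp1-/- cells stably complemented with human TDP1 were seeded at 400 cells/well with DMSO in place of 20 nM camptothecin. After compound pinning, cells grew at least 48 hr at 37 °C; viability read by CellTiter-Glo luminescence.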
HepG2 tox = kills HepG2 cells in TGF-b inhibitor counter-screen; HepG2 CAGA-GFP viability, ATP luminescence, 18 h; Potency, µM (titrated, usually from 46.1 µM), for the others: top-dose activity change, negative = cytotoxicity, hits mostly cytotoxic; 410,000 tested, 0.76% active; note: potency is the fitted concentration of half-maximal effect
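CellTiter-Glo luminescence gave cytotoxicity after 18 hours at 37 degrees C. The cells were HepG2 CAGA-GFP in 1% FBS DMEM, stimulated with 500 pg/mL TGF-beta after compound addition. %Activity was normalised to no-cell wells (complete cell-killing) and DMSO (no toxicity), and curves were fitted and classified.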
TGFb SMAD3 inh = TGF-b pathway inhibition | HepG2 CAGA-GFP TGF-b/SMAD3 reporter, GFP fluorescence, 18 h; TGF-beta stimulated, 500 pg/mL final | Potency, µM (doses to about 46.1 µM), for inactives: at the highest dose activity, negative = inhibition, actives largely listed as inhibitors | 410,000 tested, 1.2% active | AID 588855; note: potency is the fitted concentration of half-maximal effect; % is set by controls: 0 for no effect and ±100 for the full control effect; nearly all actives have a fitted effect of over 65% in size
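Smad-responsive CAGA-GFP expression was quantified in HEPG2 cells exposed to compounds and 500 pg/mL final TGF-beta for 18 h at 37 degrees C; unstimulated wells defined full inhibition.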
IL1B secr inh = inhibitors of inflammasome signaling (IL-1 beta secretion); THP-1 LPS/ATP IL-1B secretion, AlphaLISA, 16 h; hits give low values; activity change, % at 57.5 µM; 360,000 tested, 4.7% active; AID 743279; in the data active = activity change below about -50%; inconclusive = mostly about -30% to -49%; note: % is set by controls: 0 for no effect and ±100 for the full control effect
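Secreted IL-1B measured by AlphaLISA bead assay after 16 h compound exposure of THP-1 cells; compounds (final up to 57.5 uM) added 1 h before LPS (250 ng/mL) and ATP (1.25 mM) stimulation; lower signal means less secretion.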
TDP1 cell CPT = growth inhibition of DT40 Tdp1-/-;hTDP1 cells with camptothecin (screen for TDP1 inhibitors); chicken DT40 Tdp1-/-;hTDP1 cells + 20 nM CPT, ATP luminescence, 48 h; Potency, µM (doses to about 46.2 µM), for inactives: top-dose activity change, negative = growth inhibition, most hits filed as inhibitors; 420,000 tested, 12% active; note: potency is the fitted concentration of half-maximal effect; % is set by controls: 0 for no effect and ±100 for the full control effect; nearly all actives have a fitted effect of over 55% in size
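Chicken DT40 Tdp1-/- cells stably complemented with human TDP1 were seeded at 400 cells/well in medium containing 20 nM camptothecin, exposed to pin-transferred compounds, and grown at 37 °C for at least 48 hr. Viability was read as ATP luminescence.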
ASM inhibitor = human S-ASM enzyme inhibition | Potency, µM (series often up to 57.5 µM), inactives show top-dose activity change, negative = inhibition, usual class: inhibitors | placental ASM, HMU-PC fluorogenic substrate, 60 min | P17405 | 340,000 tested, 0.006% active; note: potency is the fitted concentration of half-maximal effect
Target sequence (P17405 47-631 limits assumed): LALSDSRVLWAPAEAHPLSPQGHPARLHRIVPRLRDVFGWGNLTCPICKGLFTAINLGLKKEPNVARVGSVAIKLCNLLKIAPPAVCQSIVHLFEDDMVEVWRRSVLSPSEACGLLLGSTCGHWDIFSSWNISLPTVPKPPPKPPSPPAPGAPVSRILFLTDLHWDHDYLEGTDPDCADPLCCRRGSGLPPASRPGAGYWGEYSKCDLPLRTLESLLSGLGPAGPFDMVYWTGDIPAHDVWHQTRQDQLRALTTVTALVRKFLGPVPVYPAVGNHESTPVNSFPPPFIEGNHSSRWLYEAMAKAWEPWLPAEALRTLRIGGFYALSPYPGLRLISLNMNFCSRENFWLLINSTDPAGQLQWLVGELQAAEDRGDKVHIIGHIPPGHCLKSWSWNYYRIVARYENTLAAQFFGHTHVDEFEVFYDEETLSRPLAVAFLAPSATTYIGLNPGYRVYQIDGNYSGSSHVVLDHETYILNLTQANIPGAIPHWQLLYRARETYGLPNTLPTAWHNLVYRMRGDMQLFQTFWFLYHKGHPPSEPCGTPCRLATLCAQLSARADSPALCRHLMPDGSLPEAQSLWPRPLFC
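Human placenta-derived ASM enzyme was preincubated with compound for 10 minutes at room temperature, then given fluorogenic substrate HMU-PC0 (9 uM final) for 60 minutes at 37 °C; a pH 10 stop preceded fluorescence reading at Ex 386/Em 447 nm.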
Active calls of the source: *; i = inactive; ? = inconclusive; . = no result shown. A selection: hits, their analogues and other compounds. The true share with any hit is near 19%. Unless noted, calls come from the whole dose curve; as a rule, active = well fitted curve in the direction sought with a large enough effect; inconclusive = small, poorly fitted or top-dose-only effect, or another doubt; inactive = no such curve, though single readings can be large; an effect the other way counts as inactive or inconclusive.

SMILES	DT40 TDP1 no CPT	HepG2 tox	TGFb SMAD3 inh	IL1B secr inh	TDP1 cell CPT	ASM inhibitor
Brc1ccccc1Cn1cnc2ccccc21	21µM*	-31%	?	11	?	-1%
COc1ccc(N(C=O)C(=S)SC)cc1	-19%	-29%	-17%	-4	-23%	3%
Cc1ccccc1OCCSc1nc2ccc(NC(=O)c3cccs3)cc2s1	18µM*	-25%	-30%	.	23µM*	.
Cc1onc(-c2c(Cl)cccc2Cl)c1-c1nc2cc(Cl)ccc2c(=O)o1	0%	-44%	?	0	-5%	0%
COc1ccc(C2CC(=O)c3cnn(-c4nc(C)cc(C)n4)c3C2)cc1 (stereo unspecified)	16µM*	-14%	-29%	10	21µM*	-1%
O=C(NC1CCCCC1)C1c2ccccc2OCC(=O)N1Cc1ccccn1 (stereo unspecified)	-13%	.	.	-4	4%	.
CC(NC(=O)CSc1nc(C2CC2)n(-c2ccccc2)n1)c1ccco1 (stereo unspecified)	?	2%	2%	-8	?	-1%
Cc1cc(C)c(OCC(=O)Nc2cccc(-c3nc4ncccc4o3)c2)c(Br)c1	?	-2%	15%	.	?	.
CC(=O)NN1C(=O)c2ccc3c4c(ccc(c24)C1=O)C(=O)N(NC(C)=O)C3=O	?	10µM*	7.9µM*	82	?	-12%
O=C(NCC(O)c1ccc([N+](=O)[O-])cc1)C(c1ccccc1)c1ccccc1 (stereo unspecified)	?	1%	-8%	-2	?	-5%
COc1ccc(NC(=O)C2CCCN(S(=O)(=O)c3c(C)[nH]c(=O)[nH]c3=O)C2)cc1Cl (stereo unspecified)	-25%	19%	15%	36	0%	1%
Cc1cc(NC(=O)c2cc(-c3ccc(OC(C)C)cc3)nc3ccccc23)no1	8.2µM*	-18%	1%	-3	-61%	283%
CC(C)Cc1nnc(NC(=O)CCNC(=O)c2ccco2)s1	-1%	3%	5%	4	21%	0%
COc1cc(CNc2ccc(N3CCOCC3)cc2)cc(Br)c1OC	16µM*	-19%	?	-15	?	-1%
Cc1c(Cl)cccc1NC(=S)N(Cc1cccs1)C1CCCC1	-24%	0%	0%	19	5%	0%
O=c1c(-c2cccc(F)c2)nc2cncnc2n1Cc1ccc(F)cc1	-2%	.	.	.	14%	.
CS(=O)(=O)c1ccc(Cl)c(NC(=O)COc2ccc3c(c2)CCC3)c1	-9%	1%	0%	8	-12%	-1%
CCN(CC)S(=O)(=O)c1ccc(N2CCOCC2)c(NC(=O)Cc2ccc(Cl)cc2)c1	?	-24%	-20%	20	?	-1%
CCc1ccc(C2CC(=O)Nc3c2c(=O)n(C)c2ncnn32)cc1 (stereo unspecified)	.	-11%	17%	.	.	.
CC(=O)Nc1ccc(Nc2cc(C(C)C)nc3c(-c4ccccc4)c(C)nn23)cc1	?	-108%	?	-76*	?	-1%
Cc1cc(-c2nnc(SCC(=O)Nc3ccc(C)c(C)c3)n2N)n[nH]1	13%	1%	5%	6	3%	-1%
CN1CCN(C(=O)C[C@H]2CC[C@H]3[C@@H](COC[C@@H](O)CN3Cc3cccc(F)c3)O2)CC1	4%	.	.	12	-13%	.
COC(=O)/C=C1\OCc2cc(OC)c(OC)cc21	-2%	.	.	-9	9%	.
Cc1ccc(S(=O)(=O)CCC(=O)Nc2nc3c(s2)CCCC3)cc1	29µM*	3%	0%	28	?	2%
CC1CCc2c(sc3ncn(CC(=O)N4CCCCC4)c(=O)c23)C1 (stereo unspecified)	?	-3%	?	5	-23%	1%
SMILES	DT40 TDP1 no CPT	HepG2 tox	TGFb SMAD3 inh	IL1B secr inh	TDP1 cell CPT	ASM inhibitor
COc1ccc(-n2nnnc2C(CCSC)N2CCN(C/C=C/c3ccccc3)CC2)cc1 (stereo unspecified)	?	-1%	-34%	?	?	.
N#Cc1nc(COc2ccccc2)oc1N1CCCCC1	-19%	-33%	-14%	-8	?	1%
COc1ccc(-c2csc(N(CCCN(C)C)C(=O)c3ccccc3C)n2)cc1	4.6µM*	10µM*	?	-76*	3.7µM*	-4%
COCC(=O)N1C[C@H]2CON(C)[C@H]2C[C@H]1c1ccc(N2CCCCC2)cc1	5%	4%	-31%	-7	7%	.
CC(C)c1ccc(N=C2N=C(N)c3ccccc32)cc1	?	-53%	?	-96*	?	-7%
N#CC(c1ccccc1)c1ccc(C(=O)c2ccc(F)cc2)cc1 (stereo unspecified)	23µM*	-4%	?	4	-56%	-1%
COCCN=c1scc(-c2ccc3c(c2)NC(=O)CO3)n1/N=C(\C)c1ccc(O)cc1	?	-27%	-3%	-61*	?	3%
Cc1cc(C)nc(N/C(=N\S(=O)(=O)Cc2ccccc2)Nc2ccc(F)c(Cl)c2)n1	26µM*	-4%	9%	4	18µM*	-5%
O=C(c1nn(Cc2ccccc2)c(=O)c2ccccc12)N1CCc2ccccc2C1	16µM*	8%	?	-23	-27%	-9%
CCOc1ncccc1C(=O)Nc1cccc(S(=O)(=O)NC2=NCCC2)c1	-4%	-30%	3%	-2	-10%	-1%
NC(=O)c1nsc(C(=O)N(c2ccc(Cl)cc2)C(C(=O)NCC2CCCO2)c2cccs2)c1N (stereo unspecified)	?	-14%	2%	-83*	?	i
O=[N+]([O-])c1cc(C(F)(F)F)ccc1NCCCCNS(=O)(=O)c1ccc(Cl)cc1	15µM*	10µM*	?	-56*	13µM*	-27%
CC(=C\c1ccco1)/C=C(\C#N)C(=O)NCCc1c[nH]c2ccccc12	?	-36%	-20%	?	-2%	-12%
O=C(Nc1ccc(-c2nnc(-c3ccco3)o2)cc1)C(c1ccccc1)c1ccccc1	8.2µM*	-14%	-10%	-8	9.2µM*	0%

Screening results: PubChem, National Center for Advancing Translational Sciences (NCATS)
